Measurements from PubChem BioAssay AID588676 (Johns Hopkins Ion Channel Center, 2011).
In all, about 310,000 compounds went through this assay and about 3,900 (1.3%) were called active.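 The calls were made as follows: active = calcium-response B-score plate-corrected more than 3 library SD below zero, starting fluorescence within 5 deviations, no agonist response on first addition; inactive = the rest.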 The list comes from a sample in which actives are over-represented; it also holds similar structures and randomly drawn compounds.

target: Mas-related G-protein coupled receptor member X1 (Homo sapiens) (UniProt Q96LB2); assay: blockade of BAM8-22-evoked MrgX1 calcium response – HEK293 cells, Fluo-4 calcium flux, primary screen (AID 588676); conditions: Fluo-4, BAM8-22 antagonism, at 10 µM; stronger effect = lower value;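 as to B-score: peak minus trough fluorescence over baseline after final BAM8-22 challenge near maximal dose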
Sequence (Q96LB2 whole entry, looked up): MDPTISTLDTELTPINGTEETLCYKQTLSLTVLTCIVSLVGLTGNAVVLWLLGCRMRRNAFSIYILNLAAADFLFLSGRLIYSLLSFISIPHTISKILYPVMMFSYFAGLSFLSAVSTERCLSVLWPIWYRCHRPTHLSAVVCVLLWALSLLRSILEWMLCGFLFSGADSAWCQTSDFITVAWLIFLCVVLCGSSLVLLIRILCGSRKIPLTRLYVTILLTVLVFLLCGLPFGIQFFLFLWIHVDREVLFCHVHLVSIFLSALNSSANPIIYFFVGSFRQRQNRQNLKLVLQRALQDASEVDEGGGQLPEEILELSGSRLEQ

SMILES	B-score
CCOC(=O)c1nnn2c1nc(N1CCN(c3ccccc3)CC1)c1ccccc12	inactive
Cc1ccc2nc(-c3ccc(NC(=O)c4cccnc4)cc3)oc2c1	-5.36 (active)
COc1cccc(OCCOc2cccc(/C=N/n3cnnc3)c2)c1	inactive
COc1ccc(CCNc2cc(N3CCN(C(=O)c4ccccc4OC)CC3)ccc2[N+](=O)[O-])cc1OC	-5.34 (active)
O=C1CSC2=NCN(c3ccccc3)CN12	inactive
O=C(Cn1cc(C(=O)C2CC2)c2ccccc21)Nc1ccccc1Cl	inactive
Cc1ccc(S(=O)(=O)N2[C@@H](c3ccccc3F)C(C(=O)O)=CC[C@H]2c2ccc(Cl)cc2)cc1	inactive
O=C(COc1ccccc1)Nc1ccc(C(=O)N2CCCC2)cc1	inactive
O=C(NC1CCCC1)C(c1ccc(Cl)cc1)N(C(=O)c1csnn1)C1CC1 (stereo unspecified)	inactive
CCOC(=O)C1C(=O)C=C(c2ccc(OC)cc2)CC1c1ccco1 (stereo unspecified)	-5.76 (active)
COc1ccc(-c2nn(C)c(=O)c3ccccc23)cc1CNC(=O)C1CCCCC1	inactive
CC(Nc1nc(C(F)(F)F)nc2ccccc12)c1cccs1 (stereo unspecified)	inactive
COc1cc(C(=O)N(Cc2ccc(N(C)C)cc2)C2CCS(=O)(=O)C2)cc(OC)c1OC (stereo unspecified)	-4.58 (active)
Cc1nn(-c2ccccc2)c(=O)c2noc(C)c12	inactive
CCc1nnc(NC(=O)CSc2nc3c(c(=O)n2-c2ccccc2OC)SCC3)s1	-5.85 (active)
COC(=O)c1sccc1NC(=O)CSc1ccccc1NS(=O)(=O)c1cc(Cl)ccc1Cl	inactive
O=C(Nc1ccc(C(=O)O)c(O)c1)c1ccccc1	inactive
Cc1cc(C)cc(NC(=S)NCc2ccc(F)cc2)c1	inactive
COc1ccc([N+](=O)[O-])cc1NC(=O)COC(=O)/C=C/c1ccco1	-24.1 (active)
O=C(N/N=C/c1ccco1)c1ccc(C(=O)N/N=C/c2ccco2)o1	inactive
COC(=O)C1=C(C(=O)OC)C2(OC1c1ccc(Br)cc1)C(=O)c1ccccc1C2=O (stereo unspecified)	inactive
C/C(=N\NC(=O)Cc1ccc(Br)cc1)c1cccnc1	inactive

SMILES	B-score
Cc1ccccc1OCCC(=O)OCC(=O)NC(C)c1ccccc1 (stereo unspecified)	inactive
CCCn1c(=O)c2ccccc2n2c(SCC(=O)/C(C#N)=C(\C)N)nnc12	-7.91 (active)
COc1ccccc1NC(=S)N1CCC(NC(=O)C23CC4CC(CC(C4)C2)C3)CC1	inactive
CCN(CC)C(=O)CSc1nnc(CNc2ccc(F)cc2)n1Cc1ccco1	inactive
COc1ccccc1C1C(C#N)=C(N)Oc2c1c(-c1ccccc1)nn2-c1ccccc1 (stereo unspecified)	inactive
COc1ccc(C(=O)Nc2c(N)nc(SCC(=O)Nc3ccc(C(C)=O)cc3)[nH]c2=O)cc1	inactive
O=C(NCCCN1CCOCC1)c1ccc([N+](=O)[O-])cc1[N+](=O)[O-]	inactive
CCCc1nnc(NC(=O)c2cc(OC)cc(OC)c2)s1	inactive
COc1cc([N+](=O)[O-])ccc1NC(=S)N1CCN(c2ccccn2)CC1	-5.85 (active)
CN1CCN(NC(=O)Nc2ccc(Br)cc2)CC1	inactive
O=C(COc1ncnc2ccccc12)NC(=O)NCc1ccccc1	inactive
CCOC(=O)C1CN(S(=O)(=O)c2ccc(OC)cc2)c2cc(Cl)ccc2O1 (stereo unspecified)	inactive
O=C(Cc1ccccc1)Nc1ccc(NC(=O)c2cccnc2)cc1	inactive
O=C(CC1CCCCC1)NCc1ccc(F)cc1	inactive
NS(=O)(=O)c1ccccc1NC(=O)c1c(O)c2ccccc2[nH]c1=O	inactive
CCOc1ccc(C(=O)Nc2ccncc2)cc1	inactive
CCn1c(SCC(=O)Nc2ccc(C)cc2)nc2nc3c(cc2c1=O)CCCC3	inactive
CCCCC(O)(CCCC)C(=O)NN(C(=O)CCl)c1ccccc1	inactive
CC(NCc1cccs1)C(=O)Nc1cc(Cl)cc(Cl)c1 (stereo unspecified)	inactive
CCOc1ccc(NC(=S)N2CCC(NC(=O)c3ccccc3)CC2)cc1	inactive
O=c1cc(CO)oc(C(Nc2cccc([N+](=O)[O-])c2)c2ccccn2)c1O (stereo unspecified)	-4.59 (active)
CCOC(=O)CNC(=O)CSc1nc2cccnc2n1CC	-8.3 (active)

SMILES	B-score
Cc1ccccc1NC(=O)Cn1cc(C(=O)C2CC2)c2ccccc21	inactive
Clc1ccc(CN2CCN(/N=C/c3cccnc3)CC2)cc1	inactive
Cc1cccc(CSc2ccc(-c3cccs3)nn2)c1	inactive
CCn1c(COc2cccc(OC)c2)nnc1SCC(=O)N1CCOCC1	inactive
O=C(COc1ccc(-n2cnnn2)cc1)Nc1ccccc1Cl	inactive
COc1ccc(C)cc1Nc1nc(C)nc2c1oc1ccccc12	inactive
CCOc1ccc(C(=O)N(Cc2ccc(N(C)C)cc2)C2CCS(=O)(=O)C2)cc1 (stereo unspecified)	inactive
O=C(Cc1ccccn1)c1ccc(O)cc1O	-4.66 (active)
CCN(CC)CCNCC(=O)Nc1ccc(Oc2ccccc2)cc1	inactive
Cc1cc(C)c(C#N)c(Nc2cccc(Br)c2)n1	inactive
CCOC(=O)CSc1nc(C)c(Oc2ccc(Cl)cc2Cl)c(=O)[nH]1	inactive
CCN(CC(=O)Nc1cc(Cl)ccc1C)C(=O)CSCc1ccc(C)cc1	inactive
O=C(COC(=O)/C=C/c1ccc(OC(F)F)cc1)NC1CCCCC1	inactive
O=C(NCCc1c[nH]c2ccccc12)c1cccc(Br)c1	inactive
O=C(COc1nsnc1N1CCOCC1)Nc1ccccc1Cl	inactive
CC(C)(C)c1ccc(C(CC(=O)O)NS(=O)(=O)Cc2ccccc2)cc1 (stereo unspecified)	inactive
Cc1ccc(S(=O)(=O)N2CCN(C(=O)COC(=O)c3c(C)cc(C)cc3C)CC2)c(C)c1	inactive
O=C(C1=C[C@H](C2CC2)C[C@H](OCc2ccc(CO)cc2)O1)N1CCN(Cc2ccccc2)CC1	inactive
O=C(CN1CCN(c2ccc(Cl)cc2)CC1)N1CCCC1	-6.44 (active)
COc1ccc(COC(=O)c2ccc(Cl)c(S(=O)(=O)N3CCOCC3)c2)cc1F	inactive
O=C(Nc1nnc(-c2ccccc2F)s1)c1ccccc1F	inactive
CN(C)S(=O)(=O)c1ccc(N2CCCC2)c(C(=O)NCc2ccccc2)c1	inactive

SMILES	B-score
C=C(C)C1CC=C(C)/C(=N\NC(=O)CNc2ccccc2OC)C1 (stereo unspecified)	-6.1 (active)
Clc1ccc(Nc2ccc3ccccc3n2)cc1	inactive
OCC1(Cc2ccccc2C(F)(F)F)CCN(Cc2cccc3cnccc23)CC1	-7.22 (active)
Cc1ccc(Nc2cc(=O)n(C3CCCCC3)c(=O)[nH]2)cc1C	inactive
CCCCc1nc2cc(C(=O)N3CCCCC3CCO)ccc2o1 (stereo unspecified)	inactive
OCC1(Cc2ccccc2C(F)(F)F)CCN(Cc2ccncc2)CC1	inactive
Cc1cc(N2C(=O)C(O)=C(C(=O)c3ccc(C)o3)C2c2ccc(OCc3ccccc3)cc2)no1 (stereo unspecified)	inactive
Cc1ccc(C)c(NC(=O)C2Cc3ccccc3CN2C(=O)OCc2ccccc2)c1 (stereo unspecified)	inactive
COCCNC(=O)c1ccccc1NS(=O)(=O)c1ccc(C)c([N+](=O)[O-])c1	-4.52 (active)
CSc1nnc(NC(=O)c2nc(S(=O)(=O)Cc3ccc(C)cc3)ncc2Cl)s1	inactive
CNC(=O)c1csc(-c2ccccc2)n1	inactive
CC(=O)N(C)c1ccc(NC(=O)Nc2cccc3ccccc23)cc1	inactive
Cc1ccnc(NC(=O)Cn2ccc([N+](=O)[O-])n2)c1	inactive
CCCn1c(O)c(CN2CCCC(C)C2)c(C)c(C#N)c1=O (stereo unspecified)	-5.29 (active)
Nc1ccc(SCCN2C(=O)c3ccccc3C2=O)cc1	inactive
O=C(O)CSC(NC(=O)c1cccnc1)(C(F)(F)F)C(F)(F)F	-5.59 (active)
COc1cc(NC(=S)NCc2ccco2)c(OC)cc1Cl	inactive
COc1ccc(NC(=O)c2ccco2)cc1NC(=O)c1ccc(C#N)cc1F	inactive
COc1ccc(CCNC(=O)C2CCCN(Cc3nc(-c4cccc(Cl)c4)oc3C)C2)cc1OC (stereo unspecified)	inactive
CCN(CC)c1ccc(NC(=O)c2ccc(=O)[nH]c2)cc1S(=O)(=O)Nc1ccc(OC)cc1	-4.78 (active)
COc1ccccc1OCc1nnc(SCC(N)=O)n1-c1ccccc1	inactive
Cc1cccc(N2C(=O)c3ccc(C(=O)Nc4cccc(C(=O)O)c4)cc3C2=O)c1	inactive

SMILES	B-score
O=C(CCn1ccc([N+](=O)[O-])n1)Nc1nccs1	-5.19 (active)
NS(=O)(=O)c1ccc(CCNC(=S)Nc2ccc(S(N)(=O)=O)cc2)cc1	inactive
ON=C1/C(=N\O)CC2(C/C1=N/O)OCCO2	inactive
Cc1ccc(N2C(=O)CC(NCc3ccc4c(c3)OCO4)C2=O)cc1Cl (stereo unspecified)	inactive
C=CC[n+]1c(-c2ccc(C)cc2)csc1NNC(=O)Nc1ccccc1	inactive
O=C(NNC(=O)c1cccnc1)Nc1ccccc1	inactive
O=C(c1ccc(O)cc1)c1ccc(C(=O)O)c(C(=O)O)c1	-10.2 (active)
O=C(Cc1nc2ccccc2[nH]c1=O)c1ccc(Cl)cc1	-5.73 (active)
O=C(CSc1nnc2n1CCCN2)c1ccccc1	inactive
O=C(CNC(=O)C12CC3CC(CC(C3)C1)C2)OCC(=O)N1CCCCC1	inactive
COc1cccc(CCNC(=O)COc2cccc3c2OC(C)(C)C3)c1	-5.36 (active)
CCOc1ccc(Nc2nc(Cc3nnc(SCC(=O)c4ccc(C)cc4)o3)cs2)cc1	inactive
O=C1CCC(C(=O)N2CCC(O)(c3ccccc3)CC2)CN1CCc1ccccc1 (stereo unspecified)	inactive
COc1ccc(C2=NN(C(C)=O)C(c3ccccc3)C2)cc1 (stereo unspecified)	inactive
O=C1CCCN1C(=O)COc1ccc([N+](=O)[O-])cc1	inactive
CNC(=S)N/N=C/c1ccc(OCc2ccccc2)c(Br)c1	inactive
Brc1ccc2c(c1)[C@H]1OCC[C@H]1[C@@H](c1cccs1)N2	inactive
Cc1ccc(C(=O)C(C)OC(=O)Cc2n[nH]c(=O)c3ccccc23)cc1C (stereo unspecified)	inactive
